Screening results (PubChem)
Shiga toxin inh = Shiga toxin inhibition; inhibition, % at 38.7 µM; Vero cells, Shiga toxin protein synthesis inhibition reporter; 9.2% of 290,000 active; in the data active means inhibition mostly above about 28%, no sharp cut-off; inactive means mostly below about 43%; further: 0% is about no effect
Cycloheximide cs = affects cycloheximide protein synthesis inhibition readout, counter-screen; cell reporter, cycloheximide protein synthesis inhibition counterscreen; max response, %; 12% of 300,000 active; in the data active means max response mostly above about 13%, no sharp cut-off; inactive means mostly below about 14%; further: read at 38.3 µM for the half of the compounds with a filed dose; 0% is about no effect
Pf growth 48h = inhibits P. falciparum growth in the first generation, 48 h; P. falciparum luciferase growth in erythrocytes, 48 h; Potency, µM (top dose mostly 28.7 µM), for inactives: at the top dose activity change, negative = inhibition, actives largely listed as inhibitors; 5.9% of 310,000 active; AID 504832; further: potency means the concentration at half of the fitted maximal effect; on the % scale 0 is the no-effect control and ±100 the full control effect
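Growth was read as firefly luciferase luminescence after a 48 h, 37 C, 5% CO2 exposure of compounds to reporter-bearing P. falciparum cultures (0.1% parasitemia, 2% hematocrit final) in Albumax-supplemented RPMI 1640.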
Pf growth 96h = inhibits malaria parasite growth, 96 h; P. falciparum luciferase reporter growth, 96 h; Potency, µM (doses to about 28.7 µM), without a hit: top-dose activity change, negative = inhibition, hits mostly inhibitors; 6.9% of 320,000 active; AID 504834; further: potency means the concentration at half of the fitted maximal effect; on the % scale 0 is the no-effect control and ±100 the full control effect
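Erythrocytes infected with luciferase-expressing P. falciparum were dispensed at 2% hematocrit and 0.05% parasitemia (final), then incubated with compounds 96 hours at 37 C in 5% CO2. Luminescence after detection reagent addition reported growth.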
LmPK inh = inhibitors of Leishmania mexicana pyruvate kinase. Q27686. purified LmPK, Kinase-Glo ATP luminescence, 1 h. Potency, µM (top dose mostly 57.5 µM), for the others: top-dose activity change, negative = inhibition, actives largely listed as inhibitors. 0.37% of 290,000 active; further: potency means the concentration at half of the fitted maximal effect; on the % scale 0 is the no-effect control and ±100 the full control effect
Target sequence (Q27686 whole entry, looked up): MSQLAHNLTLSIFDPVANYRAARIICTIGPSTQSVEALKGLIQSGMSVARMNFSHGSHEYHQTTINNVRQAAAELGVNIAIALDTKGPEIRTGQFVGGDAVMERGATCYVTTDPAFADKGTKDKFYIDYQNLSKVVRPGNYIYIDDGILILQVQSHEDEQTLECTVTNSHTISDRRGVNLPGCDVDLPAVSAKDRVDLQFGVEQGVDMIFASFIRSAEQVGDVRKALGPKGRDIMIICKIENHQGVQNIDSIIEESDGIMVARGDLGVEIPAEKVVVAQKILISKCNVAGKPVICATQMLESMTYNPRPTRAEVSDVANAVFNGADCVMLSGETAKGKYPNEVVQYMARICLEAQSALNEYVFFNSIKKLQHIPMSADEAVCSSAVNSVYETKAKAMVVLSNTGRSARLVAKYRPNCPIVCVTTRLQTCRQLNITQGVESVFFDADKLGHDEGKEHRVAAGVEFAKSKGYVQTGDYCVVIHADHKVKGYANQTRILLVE
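0.1 nM LmPK, 0.5 mM PEP, 0.1 mM ADP; 50 mM imidazole pH 7.2, 7 mM MgCl2, 50 mM KCl; 1 h RT. Kinase-Glo luminescence readout, normalized to no-enzyme (full inhibition) and uninhibited wells.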
An asterisk follows results filed as active; i = inactive; ? = inconclusive; nt = no result given; [ ] = another dose, or the depositor's remark. A selection: hits, their analogues and other compounds. The true share with any hit is near 22%. Unless noted, the call rests on the fitted dose curve; in most records, active means well fitted inhibition curve with a large enough effect; inconclusive means small, poorly fitted or top-dose-only effect, or another doubt; inactive means no such curve, though single readings can be large or run the other way.

SMILES	Shiga toxin inh	Cycloheximide cs	Pf growth 48h	Pf growth 96h	LmPK inh
CCC(=O)Nc1cccc(C2=NOC3(C2)C[C@@H](C(N)=O)N(C(=O)c2ccccc2C(=O)c2ccccc2)C3)c1 (some centres undefined)	-2	-4	?	?	2%
C#CCNC(=O)C1=C[C@@H](c2ccc(C(F)(F)F)cc2)[C@H](CCCO)[C@@H](OCC)O1	-10	1	?	12µM*	9%
Nc1nc(CSc2nc3ccccc3[nH]2)cs1	47*	25*	118%	25%	-8%
Cc1cc(=O)oc2cc(NC(=O)c3cccc(S(C)(=O)=O)c3)ccc12	33	10	85%	53%	-2%
Cc1ccc(CNC(=O)CS(=O)(=O)CC(=O)O)cc1	-10	-2	2%	nt	5%
COc1cccc(/C=C/C(=O)Nc2ccc(N3CCOCC3)cc2)c1OC	51	18*	23%	44%	0%
CC(=O)Nc1ccc(-c2csc(Nc3ncccn3)n2)cc1	81*	33*	107%	0%	-2%
C/C=C/c1ccc(OC(C)=O)c(OC)c1	-15	-5	11%	-8%	0%
CCN(CC)CCNCC(=O)N1c2ccccc2CCc2ccc(NC(=O)OC)cc21	-13	1	?	?	6%
Cc1cc(-c2nc3ccccc3o2)c2ccccc2n1	13	-3	10%	?	-1%
CC(/C=C/c1ccccc1)=N\NC(N)=S	52*	27*	10µM*	?	-12%
COc1ccc(-c2ccc(SCC(=O)c3cccs3)nn2)cc1OC	56*	15	-34%[1.15 µM]	?	1%
COc1ccc(C2c3[nH]c4ccccc4c3CCN2C(=O)c2cc3ncccn3n2)c(F)c1 (centres undefined)	28	10	13µM*	48%	-7%
O=C(O)c1cccc(NC(=S)NC(=O)c2ccc(-c3ccc(Cl)cc3)o2)c1	100*	21	54%	324%	2%
CCc1nnc(NC(=O)c2cc(S(=O)(=O)N(C)c3ccc(OC)cc3)ccc2Cl)s1	-16	-4	-18%	22%	-3%
CCCOc1ccc(-c2nnc(-c3cccs3)o2)cc1	107*	51*	495%	?	-2%
CN(CC(=O)Nc1ccc(F)cc1)CC(=O)NC1CCCCC1	nt	nt	?	-15%	nt
COc1ccc(C2Nc3ccccc3NC3=C2C(=O)CC(C)(C)C3)cc1O (centres undefined)	70*	24*	?	0%	1%
CN(C)c1ccc(/C=C/C=C2/C(=O)NC(=O)N(c3ccccc3)C2=O)cc1	12	-2	28%	-12%	13µM*
COc1ccc(Cl)cc1NC(=O)Nc1cc(C)on1	61*	36*	192%	?	-7%
Cc1nn(-c2ccccc2)c(C)c1-c1cc(C(=O)N/N=C/c2cccnc2)[nH]n1	31	-1	0%	-3%	5%
COc1ccc([C@]23Cc4ccccc4C(O2)c2c(cc(C)n(Cc4ccccc4)c2=O)O3)cc1	i	9	?	?	0%[11.5 µM]
C[C@H](NC(=O)c1nc[nH]c1C(=O)N[C@@H](C)C(=O)OCc1ccccc1)C(=O)OCc1ccccc1	21	-2	31%	7%	0%
CCC(C(=O)C(C)C(O)C(C)CCc1ccc(C)c(O)c1C(=O)O)C1OC(CC)(C2CC[C@@](O)(CC)C(C)O2)CC1C (some centres undefined)	nt	nt	0.38µM*	0.38µM*	nt
O=C(c1ccc(C(=O)N2CCCCCC2)cc1)N1CCCCCC1	26	-2	11%	?	-5%
SMILES	Shiga toxin inh	Cycloheximide cs	Pf growth 48h	Pf growth 96h	LmPK inh
COc1cc(CC(=O)NCCc2ccc(OCc3ccccc3)cc2)c([N+](=O)[O-])cc1OC	55	49*	4%	nt	-1%
COC(=O)CC(NC(=S)NC(=O)c1ccccc1)c1ccc(Br)cc1 (centres undefined)	10	5	?	?	3%
O=C(/C=C/c1ccc(-c2ccc(F)cc2)o1)N1CCCC1	64*	39*	343%	53%	0%
CC(=O)c1cccc(NC(=S)NC(=O)C(C)C)c1	12	0	3%	50%	0%
Cc1ccc(O)c(NC(=O)c2cccc(NC(=O)c3ccco3)c2)c1	58*	30*	28%	15%	-1%
CSc1nc(N)nc(SCC(=O)C(C)(C)C)c1C#N	22	22	nt	?	-2%
CCOC(=O)C(C)Sc1ncc(-c2ccccc2)cn1 (centres undefined)	70*	58*	?	-13%	-1%
